PubChem BioAssay AID1159580 (chemical genetic matrix, 2015)
The whole screen tested about 5,500 compounds, of which about 2,000 (36%) were called active. Another 18% or so got no clear call; they are omitted. Cut-off read from the data, not from the text of the source: active = normalized growth mostly below about 0.91 (no sharp cut-off); inconclusive = no clear call, values can overlap the other calls; inactive = mostly above about 0.92. The list shows a part of the results.

Experiment: chemical genetic growth profiling, strain panel (AID 1159580);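 note: tested at 20 µM; growth read once vehicle control cultures reached saturation at 30 °C; 1 = growth at the plate median or of vehicle wells; lower values mean less growth of the strain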
Conditions: S. cerevisiae deletion strains, growth OD

Measured: normalized growth

C[C@H]1CC[C@@H](C(C)(C)O)CC2=C1CC[C@@H]2C
inactive: locus YAL021C, strain ccr4, stronger effect = lower value 1 | locus YAL026C, strain drs2, stronger effect = lower value 0.984 | locus YAL030W, strain snc1, stronger effect = lower value 0.995 | locus YBL061C, strain skt5, stronger effect = lower value 0.985 | locus YBR009C, strain hhf1, stronger effect = lower value 0.914 | locus YBR023C, strain chs3, stronger effect = lower value 0.959 | locus YBR171W, strain sec66, stronger effect = lower value 0.978 | locus YBR231C, strain swc5, stronger effect = lower value 1.01 | locus YBR279W, strain paf1, stronger effect = lower value 0.996 | locus YCL011C, strain gbp2, stronger effect = lower value 0.982 | locus YCL016C, strain dcc1, stronger effect = lower value 0.976 | locus YCL061C, strain MRC1, stronger effect = lower value 0.995 | locus YCL069W, strain vba3, stronger effect = lower value 0.997 | locus YCR088W, strain abp1, stronger effect = lower value 0.993 | locus YDL005C, strain med2, stronger effect = lower value 0.998 | locus YDL040C, strain nat1, stronger effect = lower value 0.983 | locus YDR001C, strain nth1, stronger effect = lower value 0.988 | locus YDR069C, strain doa4, stronger effect = lower value 0.981 | locus YDR137W, strain rgp1, stronger effect = lower value 0.91 | locus YDR159W, strain sac3, stronger effect = lower value 0.912 | locus YDR297W, strain sur2, stronger effect = lower value 0.988 | locus YDR334W, strain swr1, stronger effect = lower value 1.01 | locus YDR335W, strain msn5, stronger effect = lower value 0.992 | locus YEL003W, strain gim4, stronger effect = lower value 0.984 | locus YEL037C, strain rad23, stronger effect = lower value 0.994 | locus YEL061C, strain CIN8 (second series), stronger effect = lower value 1 | locus YER015W, strain faa2, stronger effect = lower value 1.01 | locus YER016W, strain bim1, stronger effect = lower value 0.967 | locus YER111C, strain swi4, stronger effect = lower value 0.984 | locus YER155C, strain BEM2 (second series), stronger effect = lower value 0.927 | locus YFR010W, strain ubp6, stronger effect = lower value 0.962 | locus YGL167C, strain pmr1, stronger effect = lower value 0.985 | locus YGL173C, strain kem1, stronger effect = lower value 0.961 | locus YGL227W, strain vid30, stronger effect = lower value 0.999 | locus YGL240W, strain doc1, stronger effect = lower value 0.934 | locus YGL253W, strain hxk2, stronger effect = lower value 1 | locus YHR013C, strain ard1, stronger effect = lower value 0.999 | locus YHR027C, strain rpn1, stronger effect = lower value 0.994 | locus YHR142W, strain chs7, stronger effect = lower value 0.884 | locus YJL092W, strain hpr5, stronger effect = lower value 0.995 | locus YJL095W, strain BCK1 (second series), stronger effect = lower value 0.99 | locus YJL095W, strain BCK1, stronger effect = lower value 0.9 | locus YJL115W, strain asf1, stronger effect = lower value 0.994 | locus YJL129C, strain trk1, stronger effect = lower value 0.983 | locus YJL154C, strain vps35, stronger effect = lower value 0.992 | locus YJL164C, strain tpk1, stronger effect = lower value 0.965 | locus YJL166W, strain qcr8, stronger effect = lower value 0.948 | locus YJL187C, strain SWE1, stronger effect = lower value 0.987 | locus YJR066W, strain TOR1, stronger effect = lower value 0.92 | locus YKL160W, strain elf1, stronger effect = lower value 0.979 | locus YKR026C, strain gcn3, stronger effect = lower value 0.97 | locus YKR091W, strain srl3, stronger effect = lower value 0.993 | locus YLL001W, strain dnm1, stronger effect = lower value 0.991 | locus YLL026W, stronger effect = lower value 0.978 | locus YLL041C, strain sdh2, stronger effect = lower value 0.993 | locus YLR027C, strain aat2, stronger effect = lower value 0.979 | locus YLR221C, strain rsa3, stronger effect = lower value 0.924 | locus YLR258W, strain gsy2, stronger effect = lower value 0.971 | locus YLR320W, strain mms22, stronger effect = lower value 0.896 | locus YLR342W, strain FKS1, stronger effect = lower value 0.989 | locus YLR357W, strain rsc2, stronger effect = lower value 0.893 | locus YLR370C, strain arc18, stronger effect = lower value 0.987 | locus YLR384C, strain iki3, stronger effect = lower value 0.995 | locus YML120C, strain ndi1, stronger effect = lower value 0.972 | locus YMR058W, strain fet3, stronger effect = lower value 0.993 | locus YMR125W, strain sto1, stronger effect = lower value 0.977 | locus YMR129W, stronger effect = lower value 0.986 | locus YMR205C, strain PFK2, stronger effect = lower value 0.896 | locus YMR231W, strain pep5, stronger effect = lower value 0.999 | locus YNL071W, strain lat1, stronger effect = lower value 0.952 | locus YNL183C, strain NPR1, stronger effect = lower value 0.869 | locus YNL209W, strain ssb2, stronger effect = lower value 0.995 | locus YNL248C, strain rpa49, stronger effect = lower value 0.983 | locus YNL322C, strain KRE1 (second series), stronger effect = lower value 0.987 | locus YNR049C, strain mso1, stronger effect = lower value 0.995 | locus YOR001W, strain rrp6, stronger effect = lower value 0.958 | locus YOR070C, strain gyp1, stronger effect = lower value 0.978 | locus YOR080W, strain dia2, stronger effect = lower value 1 | locus YOR083W, strain WHI5, stronger effect = lower value 0.975 | locus YOR106W, strain vam3, stronger effect = lower value 0.972 | locus YOR265W, strain rbl2, stronger effect = lower value 0.983 | locus YOR270C, strain vph1, stronger effect = lower value 0.97 | locus YOR290C, strain snf2, stronger effect = lower value 0.925 | locus YPL051W, strain arl3, stronger effect = lower value 0.979 | locus YPL078C, strain atp4, stronger effect = lower value 0.986 | locus YPL106C, strain sse1, stronger effect = lower value 0.889 | locus YPL240C, strain hsp82, stronger effect = lower value 1.01
active: locus YDR195W, strain ref2 0.822 | locus YDR392W, strain spt3, stronger effect = lower value 0.552 | locus YHR030C, strain SLT2, stronger effect = lower value 0.819 | locus YHR079C, strain IRE1, stronger effect = lower value 0.767 | locus YLR113W, strain HOG1, stronger effect = lower value 0.764 | locus YLR262C, strain YPT6 (second series), stronger effect = lower value 0.841 | locus YOR231W, strain MKK1, stronger effect = lower value 0.849 | locus YPL256C, strain CLN2, stronger effect = lower value 0.796
